Here are results for eight compounds from PubChem BioAssay (NCI).

This is part of a sample that, as a whole, favours compounds with a hit. Of some 79,000 tested, about 15% had one in any assay. Activity calls are given as the source filed them. Cut-off read from the data, not from the text of the source: active = growth inhibition above about 70%; inactive = the rest.

This experiment is described as follows: NCI Yeast Anticancer Drug Screen. Data for the rad14 strain (AID 159).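 Note: 0% = growth of vehicle-treated control cultures.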 As to conditions: S. cerevisiae rad14 strain growth inhibition, stronger effect = higher value. As to the method:
Growth inhibition of yeast strains with defined genetic alterations is measured as a screen for potential anti-cancer activity. Selected strains with alterations in DNA damage repair or cell cycle control were exposed to compounds and growth inhibition was measured relative to vehicle treated controls. The strain used in this assay is rad14

As to `O=c1[nH]c2ccc(Cl)cc2o1`, the growth inhibition is, setting by setting: (at 1.2 µM) -44% (inactive); (at 3.7 µM) -38% (inactive); (at 11.0 µM) -28% (inactive); (at 33.0 µM) -35% (inactive); (at 100.0 µM) -32% (inactive).

As to `CC(=O)ON=C1C=CC(=C(C#N)c2ccc(Cl)cc2)C=C1`, the growth inhibition is -3% (inactive) (at 1.2 µM); -4% (inactive) (at 3.7 µM); -1% (inactive) (at 11.0 µM); 22% (inactive) (at 33.0 µM); 98% (active) (at 100.0 µM).

For the compound `CCc1ccc2c(c1)N(CC(C)CN(C)C)c1ccccc1S2` (stereo not given), the growth inhibition was -2% (inactive) (at 1.2 µM); -4% (inactive) (at 3.7 µM); -1% (inactive) (at 11.0 µM); 23% (inactive) (at 33.0 µM); 96% (active) (at 100.0 µM).

Take `Cc1cc(N(CCOS(C)(=O)=O)CCOS(C)(=O)=O)ccc1C=Nc1ccc(-c2csc(-c3ccccc3)n2)c(Cl)c1`: the growth inhibition reads like this: (at 1.2 µM) 4% (inactive); (at 3.7 µM) 53% (inactive); (at 11.0 µM) 91% (active); (at 33.0 µM) 97% (active); (at 100.0 µM) 91% (active).

In the case of `Cc1c2cc[n+](Cc3ccc(I)cc3)cc2c(C)c2c1[nH]c1ccccc12`, the growth inhibition is 12% (inactive) (at 1.2 µM); 0% (inactive) (at 3.7 µM); 94% (active) (at 11.0 µM); 97% (active) (at 33.0 µM); 96% (active) (at 100.0 µM).

With `CN(C)c1ccc(C2CC(C)(O)Oc3cc4c(cc32)OCO4)cc1` (stereo not given), the growth inhibition was -1% (inactive) (at 1.2 µM); 1% (inactive) (at 3.7 µM); 9% (inactive) (at 11.0 µM); 27% (inactive) (at 33.0 µM); 58% (inactive) (at 100.0 µM).

In the case of `O=C(c1ccc([N+](=O)[O-])cc1)C1N=NCC1c1ccccc1` (stereo not given), the growth inhibition runs as follows: (at 1.2 µM) 1% (inactive); (at 3.7 µM) 2% (inactive); (at 11.0 µM) 6% (inactive); (at 33.0 µM) 13% (inactive); (at 100.0 µM) 51% (inactive).

Regarding `COc1cc(C2SCC(=O)N2c2ccc(-c3ccc(-n4c(-c5ccccc5)nc5ccccc5c4=O)cc3)cc2)ccc1O` (stereo not given), the growth inhibition by setting is: (at 1.2 µM) -1% (inactive); (at 3.7 µM) -1% (inactive); (at 11.0 µM) 2% (inactive); (at 33.0 µM) 11% (inactive); (at 100.0 µM) 25% (inactive).
